Sampled rows, rich in hits. Any-hit rate of the full collection: about 17%.
HepG2 tox: counter-screen for TGF-b inhibitors: cytotoxicity in HepG2 cells; HepG2 CAGA-GFP viability, ATP luminescence, 18 h; Potency, µM (series often up to 46.1 µM), without a hit: at the top dose activity change, negative = cytotoxicity, most hits filed as cytotoxic; 0.76% of 410,000 active
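HepG2 CAGA-GFP cells (1000/well, DMEM with 1% FBS) received compound, then TGF-beta at 500 pg/mL final, and were incubated 18 hours at 37 degrees C. Viability was read by CellTiter-Glo luminescence. Media-only wells were set as complete cell-killing and DMSO as no toxicity.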
TGFb SMAD3 inh: blocks TGF-b signaling; HepG2 CAGA-GFP TGF-b/SMAD3 reporter, GFP fluorescence, 18 h; TGF-beta stimulated, 500 pg/mL final; Potency, µM (titrated, usually from 46.1 µM), without a hit: top-dose activity, negative = inhibition, usual class: inhibitors; 1.2% of 410,000 active; also: % is scaled to controls: 0 for no effect and ±100 for the full control effect; nearly all actives have a fitted effect of over 65% in size
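Smad-responsive CAGA-GFP expression was quantified in HEPG2 cells exposed to compounds and 500 pg/mL final TGF-beta for 18 h at 37 degrees C; unstimulated wells defined full inhibition.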
TDP1 cell noCPT: qHTS for Inhibitors of human tyrosyl-DNA phosphodiesterase 1 (TDP1): qHTS in cells in absence of CPT | 15% of 420,000 active | DT40 Tdp1-/- hTDP1 cells, no CPT, ATP luminescence, 48 h | Potency, µM (series often up to 46.2 µM), without a hit: at the highest dose activity change, negative = growth inhibition, actives largely listed as inhibitors; also: % is scaled to controls: 0 for no effect and ±100 for the full control effect; nearly all actives have a fitted effect of over 55% in size
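DT40 Tdp1-/-;hTDP1 cells, no CPT (DMSO vehicle only), 400 cells/well; compounds pin-transferred; ≥48 hr, 37 °C; CellTiter-Glo 30 min RT dark, luminescence read.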
S2 tox: reduces viability in counter-screen for ATXN expression inhibitors | S2 cells (HEK-293 line with an ATXN2-luciferase reporter) viability, CellTiter-Fluor protease fluorescence, 24 h | Potency, µM (titrated, usually from 56.7 µM), usual class: cytotoxic | 0.49% of 400,000 active | AID 651635; also: nearly all actives have a fitted effect of over 40% in size
ATXN2 expr inh: reduces ATXN2 reporter expression in HEK-293 cells. 0.72% of 360,000 active. Potency, µM (doses to about 57 µM), without a hit: top-dose activity change, negative = inhibition, actives largely listed as inhibitors. HEK-293 ATXN2-luciferase reporter, luminescence, 24 h; also: % is scaled to controls: 0 for no effect and ±100 for the full control effect; nearly all actives have a fitted effect of over 55% in size
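ATXN2-luciferase reporter cells (luciferase flanked by upstream and downstream ATXN2 gene portions) were treated 24 h at 37 °C with compounds at up to 57 uM. SteadyGlo luminescence gave expression; GF-AFC fluorescence gave viability.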
TDP1 cell CPT: DT40-hTDP1 cell growth loss with CPT | chicken DT40 Tdp1-/-;hTDP1 cells + 20 nM CPT, ATP luminescence, 48 h | Potency, µM (titrated, usually from 46.2 µM), for the others: at the highest dose activity change, negative = growth inhibition, most hits filed as inhibitors | 12% of 420,000 active | AID 686979; also: % is scaled to controls: 0 for no effect and ±100 for the full control effect; nearly all actives have a fitted effect of over 55% in size
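Chicken DT40 Tdp1-/- cells complemented with human TDP1, 400 cells/well, exposed to compounds plus 20 nM camptothecin for at least 48 h at 37 C; viability read as ATP content by CellTiter-Glo luminescence.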
Numbers without * were called inactive; i = inactive; ? = inconclusive; / = not tested or not shown; ! = repeats disagree; [ ] = remark or other dose. Calls follow the shape of the dose curve; as a rule, active = well fitted curve in the direction sought with a large enough effect; inconclusive = small, poorly fitted or top-dose-only effect, or another doubt; inactive = no such curve, though single readings can be large; an effect the other way counts as inactive or inconclusive. Potency is read from the fitted curve at half-maximal effect.

SMILES	HepG2 tox	TGFb SMAD3 inh	TDP1 cell noCPT	S2 tox	ATXN2 expr inh	TDP1 cell CPT
Nc1ccc(C(=O)OCC(=O)N2c3ccccc3Sc3ccccc32)cc1[N+](=O)[O-]	-31%	?	7.3µM*	i	17%	?
CC1=CC(C)(C)N2C(=O)C(=Nc3ccc(O)cc3)c3cccc1c32	-97%	13µM*	3.3µM*	/	?	4.1µM*
CC(C)C[C@H]1CN=C(N(C)C)N1CCCCc1ccccc1	-43%	-11%	2.6µM*	i	-17%	5.2µM*
COc1ccc(CC(=O)N/N=C/c2cccn2-c2ccc([N+](=O)[O-])cc2)cc1OC	-7%	-3%	15µM*	i	-31%	16µM*
Cc1ccc(NC(=S)/C(C#N)=C2/Nc3ccccc3S2)cc1	-38%	20µM*	23µM*	i	/	29µM*
C=C(C)c1cccc(C(C)(C)NC(=O)N2CCN(CC)CC2)c1	6%	-2%	-17%	i	-3%	-6%
CNC(=O)C1(C)Cc2c(-c3ccc(NC(C)=O)cc3)ccnc2O1 (stereo not given)	-7%	33%	5%	i	13%	5%
O=C(OC1CC2CC1[C@H]1CCCCN1C2=O)N1CCC(c2ccccc2)CC1 (stereo not given in full)	/	/	16µM*	?	-14%	?
CCOC(=O)/C(=C/C=C1\Sc2cc(C)c(C)cc2N1CC)C(C)=O	0%	119%	2.3µM*	i	-4%[11.3 µM]	4.6µM*
NC(=O)C1CCN(C(=O)CCCCCn2c(=O)[nH]c3ccsc3c2=O)CC1	-6%	-3%	-1%	i	4%	1%
CCCn1c(=O)c(C(=O)NC(C)c2ccccc2)c(O)c2ccccc21 (stereo not given)	-10%	0%	26µM*	i	-2%	?
CC(O)CNc1ccc(-c2n[nH]c(=O)c3ccccc23)cc1[N+](=O)[O-] (stereo not given)	-9%	0%	?	i	14%	?
COCCCNCCCCOc1ccccc1-c1ccccc1	-13%	1%	15µM*	i	-7%	21µM*
O=[N+]([O-])c1cccc2c(Br)[nH]nc12	/	/	?	/	/	32µM*
Cc1nc2sc(C(c3ccco3)N3CCN(C(c4ccccc4)c4ccccc4)CC3)c(O)n2n1 (stereo not given)	-24%	?	18µM*	?	?	?
CN(c1ccccc1)S(=O)(=O)c1cccc(C(=O)OCC(=O)Nc2ccc(C(N)=O)cc2)c1	0%	9%	?	i	3%	?
CC(C)(Oc1ccc(Cl)cc1)C(=O)NCC(c1ccco1)N1CCCCC1 (stereo not given)	-12%	?	18µM*	i	1%	21µM*
Cc1ccc(S(=O)(=O)N2CCN(c3nc(-c4ccncc4)nc4ccccc34)CC2)cc1	/	/	11µM*	/	/	-16%
Cc1ccc(S(=O)(=O)n2nc(OC(=O)c3c(-c4ccccc4Cl)noc3C)cc2N)cc1	-87%	0%	15µM*	i	-6%	18µM*
Cc1cc(C(=O)Cn2c(CO)nc3ccccc32)c(C)n1C	-1%	-12%	16µM*	i	10%	?
CCc1ccc(CN2CCc3nc(N4CCN(CC)CC4)ncc3C2)cc1	-7%	-28%	16µM*	i	-10%	?
COc1ccccc1N(Cc1ccccc1)S(=O)(=O)c1cccc(C(=O)Nc2ccc(C(C)=O)cc2)c1	13%	9%	?	i	14%	-5%
CNC(=O)C(=O)N1CCC2(CC1)OCCN2S(=O)(=O)c1ccc(C)cc1	-3%	-1%	4%	i	0%	1%
Cc1cccc(Sc2c([N+](=O)[O-])ncn2C)n1	-17%	0%	-15%	i	17%	-5%
CSCCC1NC(=O)N(CC(=O)Nc2cccc3ccccc23)C1=O (stereo not given)	0%	0%	2%	i	-4%	-9%
SMILES	HepG2 tox	TGFb SMAD3 inh	TDP1 cell noCPT	S2 tox	ATXN2 expr inh	TDP1 cell CPT
Cc1ccc(S(=O)(=O)N2CCC(=O)N([C@H](COCc3ccc(Cl)cc3)Cc3ccccc3)CC2)cc1	/	/	?	?	-1%	?
Cc1noc(C)c1S(=O)(=O)N1CCC(C(=O)N2CCC(C)CC2)CC1	4%	-19%	2%	i	-5%	-11%
CCOc1ccc(Cc2noc3c2C(=O)CC(C)(C)C3)cc1OCC	-2%	11%	?	i	14%	-5%
CC(C)(C)c1cc2nc(NCc3cccc(Cl)c3)ccn2n1	-40%	-23%	16µM*	i	-16%	18µM*
O=C(O)c1cccc(NC(=O)c2cccc(S(=O)(=O)N3CCc4ccccc43)c2)c1	0%	-14%	9%	i	2%	3%
O=[N+]([O-])c1ncn(Cc2ccccc2Cl)n1	6%	7%	2%	i	0%	1%
COc1cccc(CC2(CO)CCCN(Cc3cnn(-c4ccccc4)c3)C2)c1 (stereo not given)	-26%	1%	26µM*	i	-19%	?
O=C(CN1CCN(Cc2ccccc2)CC1)N1CCCc2c1c(=O)oc1ccc(O)cc21	-17%	-6%	?	?	-27%	23µM*
CCCCn1c(=O)[nH]c(=O)c2c1nc(-c1ccsc1)n2Cc1ccccc1	0%	?	29µM*	i	5%	?
S=C(NC1CCCCC1)N1CCC([C@H]2C=NC=N2)CC1	/	/	/	i	/	/
COCc1c(C(=O)N2CCN(C3CCCC3)CC2)cnn1-c1nccc(-c2cc(C)sc2C)n1	/	/	-17%	i	/	5%[9.04 µM]
N#C/C(=N\Nc1ccccc1)C(N)=S	-32%	?	?	i	-16%	-25%
Cc1ccc(O)c(NC(=O)c2cc(-c3ccccc3O)no2)c1	-37%	-6%	?	i	25%	?
O=C(Nc1ccc(S(=O)(=O)Nc2ncccn2)cc1)c1cccc(Cl)c1	-3%	-5%	/	i	5%	/
CCOC(=O)CCc1cnccc1-c1cccc(OC)c1O	0%	9%	/	i	4%	/
